High-throughput results: PubChem, National Center for Advancing Translational Sciences (NCATS)
Most compounds without a hit are left out; they make up all but 7.5% or so of the library.
NPC1 prom act = NPC1 promoter activation; Huh7 NPC1 promoter luciferase reporter, 24 h; Potency, µM (doses to about 9.22 µM), inactives show at the top dose activation, usual class: activators; 320,000 tested, 2.4% active; AID 485313; note: % of control where 0% means no effect; nearly all actives have a fitted effect of over 60% in size
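Compounds in DMSO were transferred onto Huh7 NPC1-luciferase reporter cells pre-incubated 2 h; after 24 h at 37 °C, Amplite reagent was dispensed and luminescence recorded 10 min later.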
ELG1 genotoxic = induces genotoxicity in HEK293T cells with luciferase-tagged ELG1. HEK293T ELG1-luciferase reporter, luminescence, 16 h. Potency, µM (titrated, usually from 46 µM), for the others: top-dose activity change, positive = activation, usual class: activators. 330,000 tested, 1.3% active; note: % of control where 0% means no effect; nearly all actives have a fitted effect of over 60% in size
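HEK293T cells expressing luciferase-tagged ELG1 were exposed to compound or DMSO vehicle for 16 hr at 37 °C and 5% CO2. Luciferase activity was then measured with ONE-Glo after 30 min at room temperature.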
Luc counter = counter-screen: inhibitors of Kinase-Glo firefly luciferase | AID 1379 | 200,000 tested, 0.28% active | Potency, µM (highest dose often 38.3 µM), for the others: top-dose activity change, negative = inhibition, hits mostly inhibitors | Kinase-Glo luciferase, ATP luminescence, 8 min; note: % is set by controls: 0 for no effect and ±100 for the full control effect; nearly all actives have a fitted effect of over 60% in size
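Kinase-Glo luciferase light output from ATP and luciferin was measured with 10 uM ATP, within the enzyme's linear range. Buffer: 50 mM imidazole pH 7.2, 50 mM KCl, 7 mM MgCl2, 0.01% Tween 20, 0.05% BSA; luminescence read after 8 min at ambient temperature.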
Rab9 promoter act = activators of Rab9 promoter; Huh7 Rab9 promoter-luciferase reporter, luminescence, 24 h; Potency, µM (top dose mostly 9.22 µM), for inactives: top-dose activation, negative = inhibition, usual class: activators; 320,000 tested, 2.8% active; note: % of control where 0% means no effect; nearly all actives have a fitted effect of over 60% in size
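Rab9 promoter-driven luciferase in stably transfected Huh7 cells; 1500 cells/well rested 2 h, exposed to compound in DMSO for 24 h at 37 °C, 5% CO2. Luminescence read 10 min after adding luciferase reagent at ambient temperature.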
FLuc counter = counter-screen for miR-21 project: firefly luciferase inhibitors or activators; P08659; purified FLuc, Km substrates, luminescence inhibition; Potency, µM (top dose mostly 57.5 µM), inactives show at the top dose activity change, negative = inhibition, actives largely listed as inhibitors; 360,000 tested, 6.9% active; AID 588342;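 note: plate controls were vehicle for no effect and reference inhibitor for full effect; nearly all actives have a fitted effect of over 55% in size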
Target sequence (P08659 whole entry, looked up): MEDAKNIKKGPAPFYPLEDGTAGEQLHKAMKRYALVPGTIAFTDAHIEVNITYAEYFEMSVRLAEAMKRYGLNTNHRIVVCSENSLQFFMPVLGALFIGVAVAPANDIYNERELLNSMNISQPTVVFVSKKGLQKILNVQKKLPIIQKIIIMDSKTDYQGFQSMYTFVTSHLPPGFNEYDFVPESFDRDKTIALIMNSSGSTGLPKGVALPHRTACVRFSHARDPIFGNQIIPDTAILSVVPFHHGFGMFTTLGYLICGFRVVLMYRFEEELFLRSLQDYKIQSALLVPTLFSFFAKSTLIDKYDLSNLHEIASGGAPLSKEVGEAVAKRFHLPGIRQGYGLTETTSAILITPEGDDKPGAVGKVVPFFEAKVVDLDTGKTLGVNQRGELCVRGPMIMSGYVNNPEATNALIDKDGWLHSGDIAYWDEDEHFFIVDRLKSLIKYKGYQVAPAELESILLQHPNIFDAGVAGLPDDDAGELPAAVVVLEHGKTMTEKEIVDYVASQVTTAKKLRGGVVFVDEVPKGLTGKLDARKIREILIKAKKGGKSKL
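Purified P. pyralis luciferase (10nM final) with 10uM D-luciferin and 10uM ATP (Km levels) in 50mM Tris acetate pH 7.5, 10mM Mg acetate, 0.01% Tween-20, 0.05% BSA; qHTS 6-point titration, ~60 µM downward; luminescence read.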
SMN2 splice enh = increases expression of the SMN2 splice variant; Potency, µM (titrated, usually from 46.1 µM), inactives show top-dose activity change, positive = activation, most hits filed as activators; HEK293 SMN2-luciferase splicing reporter, luminescence, 30-36 h; AID 1458; 210,000 tested, 2.8% active; note: % of control where 0% means no effect; nearly all actives have a fitted effect of over 55% in size
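HEK293 cells carry an SMN2 […]–luciferase reporter in which exon 7 inclusion puts luciferase in frame. Cells were plated 10-12 h before compound addition, then incubated 30-36 h at 37C. ONE-Glo luminescence was read; sodium butyrate at 4.5 mM final served as control.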
Numbers without * were called inactive; ? = inconclusive; . = no result given; [ ] = dose if it differs, or a comment. Calls come from the whole dose curve; as a rule, active = well fitted curve in the direction sought with a large enough effect; inconclusive = small, poorly fitted or top-dose-only effect, or another doubt; inactive = no such curve, though single readings can be large; an effect the other way counts as inactive or inconclusive. Potency is the fitted concentration of half-maximal effect.

SMILES	NPC1 prom act	ELG1 genotoxic	Luc counter	Rab9 promoter act	FLuc counter	SMN2 splice enh
COc1ccccc1C(=O)NCc1ccc(-c2nc3ccccc3s2)cc1	28.3%	18.4%	3.7%	?	6.01µM*	-12.3%[1.84 µM]
O=C(COc1ccccc1C(=O)Nc1ccccc1)NCCc1ccccc1	-4.5%	-1.8%	3.1%	5.4%	-2.4%	6.0%
COc1ccc(OCc2cc(/C=N\NC(=O)c3ccccc3)ccc2OC)cc1	?	?	.	?	12µM*	.
CCC(Sc1nc2nccnc2c(=O)n1Cc1ccc(OC)cc1)C(=O)NC1CCCCC1 (stereo not given)	.	.	.	.	2.7%	.
CN(C)S(=O)(=O)c1cccc(-c2nnc(-c3ccccc3)o2)c1	?	?	-1.7%	?	23.9µM*	10.5%
O=C(Nc1ccc(S(=O)(=O)N2CCCCCC2)cc1)c1[nH]ncc1[N+](=O)[O-]	?	?	.	?	16.9µM*	.
Cc1ccn2cc(C(=O)Nc3cccc(C(=O)NC4CC4)c3)nc2c1	?	-7.5%	.	?	1.35µM*	.
COc1cc(/C=C/c2ccc3cccc(O)c3n2)c(Br)cc1O	-1.4%	?	.	3.3%	?	.
CCOCCCNc1ncnc2c1cnn2-c1ccc(C)c(C)c1	.	.	.	.	10.7µM*	.
CCN(CC)c1ccc(C=Nc2cc(C)ccc2C)c(O)c1	2.4%	6.5%	-7.5%	0.6%	1.69µM*	?
COc1cccc(-c2nn(-c3ccccc3)cc2C(=O)O)c1	-3.7%	2.0%	-0.5%	-7.1%	?	-18.2%
COc1ccc(-c2cn(-c3ccccc3)nc2C(=O)O)cc1OC	-0.3%	-0.6%	.	-0.7%	12µM*	.
O=C(c1ccccc1)c1c[nH]c(C(=O)NNc2ccccc2)c1	-3.3%	3.7%	-0.5%	-0.5%	3.7%	-13.7%
C/C(=N/NS(=O)(=O)c1ccc(C)cc1)c1cccc(NC(=O)c2cccc(Cl)c2)c1	-1.1%	-11.0%	-8.9%	-5.1%	16.9µM*	-13.3%
Fc1ccc(C2=CSC3=NCCN23)cc1	0.4%	1.0%	1.2%	-2.5%	-12.8%	-1.1%
CN(C)c1ccc(CNC(=O)c2ccc3nc(CCc4ccccc4)oc3c2)cc1	.	.	.	.	-5.1%	.
COc1ccc(Nc2nc3ccccc3nc2NS(=O)(=O)c2ccc(NC(C)=O)cc2)cc1	2.6%	9.9%	.	-3.3%	15.1µM*	.
Cc1nn(-c2ccccc2)c(C)c1C(=O)OCC(=O)Nc1ccccc1	?	11.0%	.	?	9.53µM*	.
O=C(Nc1nc2ccc(S(=O)(=O)N3CCCC3)cc2s1)c1cccc(F)c1	.	.	.	.	-2.2%	.
Fc1ccc(-c2cc3nc4c(c(N5CCOCC5)n3n2)CCCC4)cc1	-1.6%	-2.5%	7.3%	-2.1%	21.3µM*	-15.7%
N#CCC(=O)N/N=C/c1ccc(OCC(=O)Nc2ccc(F)cc2)cc1	-2.9%	16.4%	0.3%	-16.1%	5.4%	-0.7%
CCOc1c(O)ccc(/C=C2\SC(=S)NC2=O)c1[N+](=O)[O-]	-0.5%	0.4%	-0.5%	-7.0%	13.5µM*	-8.8%
C=CCn1c(-c2ccc(OC)cc2)nc2nc3ccccc3nc21	0.7%	13.6%	-4.8%	-1.3%	?	10µM*
O=C1c2cccc3c(N4CCCCC4)ccc(c23)C(=O)N1c1cccc(O)c1	0.2%	12.5%	2.0%	0.2%	19µM*	-10.1%
CCOC(=O)c1ccc(OCC2c3cc(OC)c(OC)cc3CCN2C(=O)Cc2ccc(F)cc2)cc1 (stereo not given)	.	.	.	.	-6.6%	.
CN(C)c1ccc(N=Cc2cccn2C)cc1	16.4%	14.6µM*	.	24.1%	3.38µM*	.
Clc1ccc(-c2cc(CSc3ccccc3)on2)cc1	4.47µM*	?	-3.1%	3.16µM*	2.39µM*	12.6µM*
Cc1ccc(/C=C/c2onc(C)c2S(=O)(=O)N2CCC(C(=O)N3CCN(c4cc(C)ccc4C)CC3)CC2)cc1	.	.	.	.	2.4%	.
Cc1ccc(-n2c(SCC(=O)N3CCCc4ccccc43)nc3c([nH]c4ccccc43)c2=O)cc1	.	.	.	.	5.5%	.
